Compounds with a hit are over-represented: about 1.7% of the library has one in this group of screens.
GLP-1R inv ag – qHTS of GLP-1 Receptor Inverse Agonists (Inhibition Mode) | Glucagon-like peptide 1 receptor (Homo sapiens), P43220 | HEK293 GLP-1R CRE-luciferase, luminescence, 24 h; GLP-1R form is constitutively active | actives 1.6% (n = 410,000) | Potency, µM (doses to about 38.3 µM), hits mostly inhibitors; note: nearly all actives have a fitted effect of over 55% in size
Target sequence (P43220 whole entry, looked up): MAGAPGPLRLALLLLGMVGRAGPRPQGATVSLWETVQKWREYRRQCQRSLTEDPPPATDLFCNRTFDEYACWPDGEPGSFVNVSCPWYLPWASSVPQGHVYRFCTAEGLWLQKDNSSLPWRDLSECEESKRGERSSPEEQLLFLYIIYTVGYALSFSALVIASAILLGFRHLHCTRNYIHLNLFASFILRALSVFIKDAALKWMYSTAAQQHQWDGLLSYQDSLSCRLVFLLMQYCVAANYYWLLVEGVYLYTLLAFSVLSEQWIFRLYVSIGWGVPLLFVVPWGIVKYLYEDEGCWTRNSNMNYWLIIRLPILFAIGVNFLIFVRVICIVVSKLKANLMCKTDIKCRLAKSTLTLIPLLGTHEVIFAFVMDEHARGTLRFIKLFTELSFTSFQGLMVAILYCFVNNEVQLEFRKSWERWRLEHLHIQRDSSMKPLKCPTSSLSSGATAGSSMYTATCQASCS
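Using stably transfected HEK293 (constitutively active GLP-1R, cAMP-luciferase reporter), compounds were incubated 24 hr and luciferase measured by luminescence.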
RGS4 inh – Inhibitors of Regulator of G Protein Signaling (RGS) 4: qHTS; Transcreener GDP fluorescence polarization, RGS4-accelerated GTP hydrolysis; Potency, µM (titrated, usually from 114 µM), hits mostly inhibitors; actives 0.039% (n = 390,000); note: nearly all actives have a fitted effect of over 75% in size
Target sequence (P49798 whole entry, looked up): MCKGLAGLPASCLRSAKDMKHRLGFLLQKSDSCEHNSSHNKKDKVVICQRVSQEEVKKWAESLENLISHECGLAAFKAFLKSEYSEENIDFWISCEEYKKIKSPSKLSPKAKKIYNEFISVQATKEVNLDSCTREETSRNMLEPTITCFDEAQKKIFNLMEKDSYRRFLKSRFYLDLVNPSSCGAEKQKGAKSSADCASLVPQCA
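MLSMR compounds (23 nl, pin-transferred) preincubated 10 min at room temperature with a 500nM (2x) first reagent, then RGS4 at 900nM (2x) plus Transcreener GDP mix added; fluorescence polarization (620/688 nm) read before and after 90 min at 30 °C.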
PTHR1 agonist – qHTS for PTHR1 Agonists: Primary Screen. AID 743266, 2014. actives 0.075% (n = 410,000). HEK293 GP2 PTHR1 cells, GloSensor cAMP luminescence, 1 h. Potency, µM (titrated, usually from 115 µM), actives largely listed as activators. Parathyroid hormone/parathyroid hormone-related peptide receptor (Homo sapiens), Q03431; note: nearly all actives have a fitted effect of over 55% in size
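HEK-293-derived GP2 cells expressing PTHR1 and a GloSensor cAMP reporter, 3,000/well, plated overnight, given luciferin plus IBMX (each 0.5 mM as added) for 1 h at 37 °C, then compound for 1 h at 37 °C. Luminescence was read after 15 min at room temperature.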
GLP1R ag – qHTS of GLP-1 Receptor Agonists; Glucagon-like peptide 1 receptor (Homo sapiens), P43220; AID 624172, 2012; HEK293 GLP-1R CRE-luciferase, luminescence, 4-6 h; cells express a hypersensitive GLP-1R form; Potency, µM (top dose mostly 45.6 µM), usual class: activators; actives 0.007% (n = 380,000)
GLP1R cytotox – qHTS of GLP-1 Receptor Inverse Agonists: Cytotox Screen; HEK293 cAMP-luciferase reporter cells, luminescence, 24 h; Potency, µM (series often up to 38.3 µM), actives largely listed as inhibitors; actives 0.13% (n = 410,000); AID 624418, 2012;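 note: loss of luciferase light is scored as toxicity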
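To flag toxic compounds, the library was rerun on cells for 24 hr at 37 deg C and 5% CO2. Viability-linked luminescence was captured 12 min after adding luciferase detection reagent.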
Large screens that a line does not name were inactive. Calls come from the whole dose curve; as a rule, active = well fitted curve in the direction sought with a large enough effect; inconclusive = small, poorly fitted or top-dose-only effect, or another doubt; inactive = no such curve, though single readings can be large; an effect the other way counts as inactive or inconclusive.

O=C(NCc1ccccc1)C1CCCN1C(=O)Nc1ccccc1[N+](=O)[O-] (stereo not given)	none
O=C1SC(SCc2ccccc2)=N/C1=C\c1ccc(C(=O)O)cc1	none
O=S(=O)(c1cccc(Cl)c1Cl)N1CCN(C(=S)NCCCN2CCOCC2)CC1	GLP-1R inv ag 7.1µM
COc1ccccc1N(C(=O)CCl)c1cn(C(C)=O)c2ccccc12	GLP-1R inv ag 3.2µM, GLP1R cytotox inconclusive
CC(OC(=O)/C=C/c1ccco1)C(=O)NC1CCCCC1 (stereo not given)	none (no result: RGS4 inh)
CNc1ccccc1C(C)(C)c1cc(-c2cccc(OC)c2)no1	GLP-1R inv ag 7.08µM
Cn1nnnc1SCCNCc1ccc(OCc2ccccc2)cc1	none
COc1cccc(N2C(=O)C(CC(=O)Nc3ccc(F)cc3)N(CCC3=CCCCC3)C2=O)c1 (stereo not given)	GLP-1R inv ag 10µM, GLP1R cytotox inconclusive (no result: GLP1R ag)
Cc1c(C)c2cccnc2c2ncccc12	GLP-1R inv ag inconclusive, PTHR1 agonist inconclusive, GLP1R cytotox 0.891µM
OC(c1ccccc1)(c1ccc(F)cc1)C(c1ccccc1)N1CCOCC1 (stereo not given)	GLP-1R inv ag 7.9µM
CCc1nc2ccccc2n1CCCCOc1ccc(C)cc1	GLP-1R inv ag 10µM (no result: GLP1R ag)
COC(=O)c1c(NC(=O)CSc2nnc(-c3ccco3)n2Cc2ccccc2)sc(C)c1C	GLP-1R inv ag 13µM
O=C(CC1N=C2c3ccccc3N=C(SCc3ccccc3Cl)N2C1=O)NCc1cccs1 (stereo not given)	none (no result: GLP1R ag)
O=C1CN(C(=O)c2ccc(Br)o2)C(c2ccc(F)cc2)c2cc(Cl)ccc2N1 (stereo not given)	GLP-1R inv ag 3.5µM
CC(=O)/C(=N/Nc1ccccc1[N+](=O)[O-])N1CCCc2ccccc21	GLP-1R inv ag 10µM, GLP1R cytotox inconclusive
CCOC(=O)c1sc(=S)n(Cc2ccccc2)c1C	GLP-1R inv ag 8.9µM
CC(NC(=O)c1ccc(N2CCCC2)c([N+](=O)[O-])c1)c1ccc(S(N)(=O)=O)cc1 (stereo not given)	none
O=C(CN1CCN(C(C(=O)Nc2cc(C(F)(F)F)ccc2Cl)c2ccccc2)CC1)NC1CC1 (stereo not given)	none
CC/C(=N\NC(=O)c1nnn(-c2nonc2N)c1-c1cccs1)c1ccccc1	GLP-1R inv ag 7.94µM
Cc1cc(N2CCN(C)CC2)nc2ccc(NC(=S)NCCN3CCc4ccccc4C3)cc12	GLP-1R inv ag inconclusive
CC(C)CC(N)c1csc(NC(=O)Nc2ccccc2C(C)C)n1 (stereo not given)	GLP-1R inv ag 10µM, GLP1R cytotox inconclusive (no result: RGS4 inh)
O=C(COC(=O)c1c[nH]c2ccccc12)Nc1cccc(F)c1	GLP-1R inv ag inconclusive
CC(C)(C)c1ccc(Cn2c(=O)cnc3ccccc32)cc1	GLP-1R inv ag 5.01µM, GLP1R cytotox inconclusive
COc1ccccc1C1c2ccc3ccccc3c2Oc2ncn(CCCO)c(=N)c21 (stereo not given)	GLP-1R inv ag inconclusive, GLP1R cytotox inconclusive
COc1cccc(NS(=O)(=O)c2ccc3[nH]cc(C(=O)NCCc4ccccc4)c(=O)c3c2)c1	none
CCCCN1CC(COCc2ccccc2)Oc2cccc(Oc3ccccc3)c2S1(=O)=O (stereo not given)	GLP-1R inv ag inconclusive
N#Cc1ccc(NC(=O)Cn2cnc([N+](=O)[O-])c2)cc1	none
COc1ccc(CCNC(=O)CCn2c(=O)c3ccccc3n(Cc3ccccc3)c2=O)cc1OC	none
CCC1CN(C(=O)Nc2cccc3c2CCCC3)c2ccccc2O1 (stereo not given)	GLP-1R inv ag inconclusive (no result: GLP1R ag)
CN(C)c1cccc(CNC(=O)c2csc([C@@H]3C[C@H](O)[C@@H](CO)O3)n2)c1	PTHR1 agonist inconclusive (no result: RGS4 inh)
Cc1ccc(NC2=C/C(=N\S(=O)(=O)c3cccs3)c3ccccc3C2=O)c(C)c1	GLP-1R inv ag inconclusive, GLP1R cytotox inconclusive
O=C(CCCN1C(=O)/C(=C\c2cccc(Br)c2)SC1=S)Nc1ccc(C(=O)O)cc1	GLP-1R inv ag inconclusive (no result: RGS4 inh)
CCOC(=O)C(Oc1ccc2c(-c3ccccc3)cc(=O)oc2c1)c1ccccc1 (stereo not given)	GLP-1R inv ag 11µM
Cc1[nH]c2ccccc2c1C(c1ccccc1)c1ccc(Cl)s1 (stereo not given)	GLP-1R inv ag 10µM (no result: GLP1R ag)
O=C(N/N=C/c1cc([N+](=O)[O-])ccc1O)c1ccc2c(c1)OCCO2	GLP-1R inv ag inconclusive, GLP1R cytotox 3.55µM
COc1ccc(-c2noc(CC(=O)N(C)c3ccccc3F)n2)cc1	none (no result: GLP1R ag)
CN(C(=O)c1cccc(NC(=O)Cc2ccc(NC(=O)C3CCN(C(=O)C4CC4)CC3)cc2)c1)C1CCCCC1	none
Cc1ccc(C(=O)N2CCN(Cc3ccc4c(c3)OCO4)CC2)c(Cl)c1	GLP-1R inv ag 6.3µM
CCN(C(=O)C1CCN(S(=O)(=O)c2ccc3c(c2)CCCN3C(C)=O)CC1)c1cccc(C)c1	none (no result: GLP1R ag)
CC(C)(C)c1ccc(C(=O)N2CCCC2c2cccs2)cc1 (stereo not given)	GLP-1R inv ag 11µM
COC(=O)c1cc(NC(=O)/C=C/c2ccc3c(c2)OCO3)cc(C(=O)OC)c1	none
Cc1cc(C(F)(F)F)n2[nH]c(=O)c(N=Nc3ccccc3)c2n1	PTHR1 agonist 18µM, GLP1R cytotox inconclusive
Cc1ccc([C@@H]2C[C@H]3[C@@H](CN2S(=O)(=O)c2ccc(Cl)cc2)C(=O)C[C@@H](c2ccc(Cl)cc2)N3S(=O)(=O)c2ccccc2C)cc1	none (no result: RGS4 inh)
COc1ccc(NC(=O)c2ccc3c(c2)NC(=O)CS3)cc1	none
CCn1c(=O)c2sccc2n2c(CCCC(=O)N3CCN(c4cc(Cl)ccc4C)CC3)nnc12	none (no result: GLP1R ag)
COc1ccnc(CSC(N)=Nc2cccc(C(F)(F)F)c2)c1	GLP-1R inv ag 11µM
CC(NCC(=O)Nc1cc(S(=O)(=O)N2CCOCC2)ccc1Cl)c1ccc(Cl)cc1Cl (stereo not given)	GLP-1R inv ag 5.6µM
CCNC(=O)CC1C(=O)N(c2ccccc2)C(=O)N1CCC(C)C (stereo not given)	none
Cn1nc(C(=O)Nc2sc3c(c2C#N)CCCC3)ccc1=O	PTHR1 agonist 44.7µM
CN(C)C(=O)CSc1cccc2cccnc12	GLP-1R inv ag 2.8µM, GLP1R cytotox 2.5µM

Source: PubChem
